Screening data (PubChem)
MBNL1-CUG inh: blocks human MBNL1 binding to CUG repeat RNA | Q9NR56 | TR-FRET MBNL1-His/biotin-(CUG)12 binding, 665/545 ratio | Potency, µM (top dose mostly 57.5 µM), for the others: at the highest dose activity change, negative = inhibition, usual class: inhibitors | 280,000 compounds, 0.036% hits | AID 2675; active = well fitted inhibition curve with a large enough effect in the signal ratio, with a control signal flat, not every such curve was filed as active; inconclusive = small, poorly fitted or top-dose-only effect, or effect the other way, or a change in a side signal; inactive = no such curve, though single readings can be large or run the other way; the % refers to the signal ratio; also: potency is read from the fitted curve at half-maximal effect; % is scaled to controls: 0 for no effect and ±100 for the full control effect
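Inhibition of protein-RNA binding appears as loss of TR-FRET between terbium anti-His antibody on MBNL1-His and streptavidin-XL665 on biotin-(CUG)12. Activity is normalized to buffer-only and uninhibited-complex controls.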
VDR inh: blocks the human vitamin D receptor; P11473; VDR-SRC2-3 peptide fluorescence polarization, 2 h; Potency, µM, inactives show max response, negative = inhibition, hits mostly inhibitors; 400,000 compounds, 0.93% hits; also: potency is read from the fitted curve at half-maximal effect; % is scaled to controls: 0 for no effect and ±100 for the full control effect
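Measured by FP: displacement of SRC2-3 coactivator peptide from VDR by library compounds, following a two-hour ambient incubation.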
KCNH2 WT inh: blocks the wildtype human KCNH2 potassium channel; U2OS, BacMam KCNH2, thallium flux FluxOr; hits give low values; activity change, % at 1.84 µM; 340,000 compounds, 0.37% hits; AID 720551;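 active = maximum activity change below -70%; inconclusive = maximum activity change between -70% and -50%; inactive = maximum activity change above -50%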; also: % is scaled to controls: 0 for no effect and ±100 for the full control effect
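U2OS cells transduced with wild-type KCNH2 virus are loaded with FluxOr dye for 45 min, and thallium flux is measured in kinetic reads before and after stimulation buffer. Rate constants are normalized to DMSO controls.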
CBFb RUNX1 block: inhibitors of human CBF-beta and RUNX1 interaction; Q01196+Q13951; AlphaScreen CBFb-His/RUNX1-biotin binding, biochemical; Potency, µM (top dose mostly 59.8 µM), without a hit: at the highest dose activity, negative = inhibition, actives largely listed as inhibitors; 230,000 tested, under 10 active; AID 1477; also: % of control where 0% means no effect
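Compounds were screened at multiple concentrations against a preformed CBF-beta(His)/RUNX1(biotin) complex (30 nM of each) for 15 min at room temperature, followed by 90 min with nickel and streptavidin beads and AlphaScreen reading.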
KCNH2 3.1 block: KCNH2 3.1 (human) potassium channel inhibition | U2OS KCNH2 3.1, thallium flux FluxOr; hits give low values | 340,000 compounds, 0.95% hits | activity change, % (tested at about 1.8 µM);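 active = maximum activity change below -70%; inconclusive = maximum activity change from -70% to -50%; inactive = maximum activity change above -50%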;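 also: thallium influx rate constant from kinetic fluorescence after stimulation buffer; % is scaled to controls: 0 for no effect and ±100 for the full control effect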
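Thallium flux via FluxOr fluorescence (Red40 quencher, 45 min loading) in U2OS cells virally expressing the KCNH2 3.1 isoform (1.77 x 10^8 /mL virus, overnight at 37 C). Rate constants from 2-min kinetic reads post-stimulation, normalised to positive and negative controls.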
PLK1 PBD block: PLK1 (human) polo-box domain binding inhibition. P53350. 360,000 compounds, 2.8% hits. Potency, µM, for inactives: max response, negative = inhibition, hits mostly inhibitors. AID 720504. Plk1 PBD binding of FITC phosphopeptide, fluorescence polarization; also: potency is read from the fitted curve at half-maximal effect; series mostly up to about 57 µM; % is scaled to controls: 0 for no effect and ±100 for the full control effect; nearly all actives have a fitted effect of over 65% in size
Target sequence (P53350 whole entry, looked up, the tested form may be a part): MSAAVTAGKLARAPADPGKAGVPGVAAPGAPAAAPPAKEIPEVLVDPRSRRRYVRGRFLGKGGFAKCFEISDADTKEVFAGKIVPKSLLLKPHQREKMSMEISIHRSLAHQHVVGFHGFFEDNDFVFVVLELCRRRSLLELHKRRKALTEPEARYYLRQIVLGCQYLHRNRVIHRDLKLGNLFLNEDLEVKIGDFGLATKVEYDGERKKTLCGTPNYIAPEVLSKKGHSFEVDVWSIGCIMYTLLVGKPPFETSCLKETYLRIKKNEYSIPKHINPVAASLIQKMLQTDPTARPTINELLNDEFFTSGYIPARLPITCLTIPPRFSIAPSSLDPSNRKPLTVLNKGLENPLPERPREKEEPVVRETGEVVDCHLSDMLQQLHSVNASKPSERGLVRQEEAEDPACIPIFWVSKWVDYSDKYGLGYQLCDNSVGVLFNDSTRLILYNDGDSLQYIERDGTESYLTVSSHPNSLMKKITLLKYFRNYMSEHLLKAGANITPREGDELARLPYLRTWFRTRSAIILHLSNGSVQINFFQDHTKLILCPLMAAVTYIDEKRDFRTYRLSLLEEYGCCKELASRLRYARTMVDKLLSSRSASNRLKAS
* hit, by the source's call; ? = inconclusive; . = no result given; [ ] = another dose, or the depositor's remark. The list is not random: actives were taken first. Their share in the collection is about 3.8%. Unless noted, calls follow the shape of the dose curve; as a rule, active = well fitted curve in the direction sought with a large enough effect; inconclusive = small, poorly fitted or top-dose-only effect, or another doubt; inactive = no such curve, though single readings can be large; an effect the other way counts as inactive or inconclusive.

SMILES	MBNL1-CUG inh	VDR inh	KCNH2 WT inh	CBFb RUNX1 block	KCNH2 3.1 block	PLK1 PBD block
CN(C)c1ccc(NC(=O)c2cccc(C(=O)Nc3ccc(N(C)C)cc3)n2)cc1	5%	79µM*	-7	?	-1	-21%
Cc1ccc(S(=O)(=O)N2CCCc3cc(NS(=O)(=O)c4ccc(F)cc4)ccc32)cc1	.	9%	.	.	.	.
CCc1sc(NC(=O)COC)nc1-c1ccccc1	1%	-2%	7	0%	16	18µM*
Cc1cc(C)n(-c2nc(C)c(C)c(=O)n2CC(=O)Nc2ccc(Cl)c(Cl)c2)n1	.	17%	.	.	.	.
C=CCSc1nnc(N2C(=O)C(O)=C(C(=O)c3ccco3)C2c2ccccc2F)s1 (centres undefined)	?	-23%	-9	.	-14	13µM*
COc1cc(/C=C2/C(=O)N(c3ccc(Br)cc3)N=C2C)cc(OC)c1OC	0%	?	17	.	15	1.3µM*
CN(C)c1ccc(CN(Cc2ccco2)C(=O)c2ccco2)cc1	-4%	-18%	0	.	2	24µM*
CCCC(=O)Nc1sc2c(c1C(=O)OCC)CC(C)(C)OC2	2%	12%	7	0%	-4	-3%
BrC(=C\c1ccccc1)/C=N/N1CCN(c2ccccc2)CC1	7%	79µM*	10	-2%	-13	-26%
CCc1ccc(-c2nc(CS(=O)CC(=O)NC3CC3)c(C)o2)cc1 (centres undefined)	2%	-16%	4	.	13	-27%
COc1ccc2cc(S(=O)(=O)N3CCCCCC3)ccc2c1	2%	-18%	-3	1%	3	?
O=C(Nc1ccc(SC(F)F)cc1)c1cc(-c2ccc3c(c2)OCCO3)on1	.	-1%	.	.	.	.
O=C1[C@@H]2Cc3c([nH]c4ccccc34)C(c3ccccc3)N2C(=O)CN1C1CCN(Cc2ccccc2)CC1 (some centres undefined)	-2%	10%	-7	.	?	-9%
CC(NC(=O)/C(C#N)=C/c1cccs1)c1ccccc1 (centres undefined)	?	0%	-9	-1%	2	2%
CCCOC(=O)c1c(NC(=O)c2cc3ccccc3c(=O)o2)sc2c1CCC(C)C2 (centres undefined)	.	8%	.	.	.	.
C=CCNc1nnc(SC2CC(=O)N(c3ccc(OC)cc3)C2=O)s1 (centres undefined)	5%	-19%	22	-2%	-2	27µM*
CCc1c(C)nc(SCC(=O)N2CCN(c3ccccc3)CC2)[nH]c1=O	-8%	-3%	-79*	1%	.	-21%
O=C(Nc1c(C(=O)N2CCN(c3ccc(F)cc3)CC2)oc2ccccc12)c1c(F)cccc1F	.	4%	.	.	.	.
CCOc1cccc(CNc2ccc(O)cc2)c1OCc1ccc(Cl)cc1	?	?	-25	0%	-6	-8%
CCN(CC(=O)Nc1c(F)cccc1F)C(=O)/C=C/c1ccc2ccccc2n1	.	-6%	12	.	-7	13µM*
COC(=O)N1C2CC3(C)CC(=O)CC1(C)C3c1ccccc12 (centres undefined)	.	.	.	5%[13.1 µM]	.	.
O=C1C2C(c3ccccc3)CC=CC2C(c2cccc(Br)c2)N1Cc1ccccc1 (centres undefined)	.	-11%	.	11%	.	.
CCN(CC)S(=O)(=O)c1ccc(/C(O)=C(\C#N)c2nc3ccccc3n2C)cc1	-1%	-19%	-3	2%	1	-10%
O=S(=O)(NCc1cc(-c2ccccc2Cl)no1)c1ccc(Cl)cc1	13%	18µM*	-4	7%	-4	3.8µM*
COc1ccc(N=C2S/C(=C\c3ccc(Cl)c([N+](=O)[O-])c3)C(=O)N2CCN(C)C)cc1	15%	?	17	.	-28	-13%
SMILES	MBNL1-CUG inh	VDR inh	KCNH2 WT inh	CBFb RUNX1 block	KCNH2 3.1 block	PLK1 PBD block
COC(=O)[C@H](Cc1ccccc1)NC(=O)O[C@@H]1C(=O)c2ccc(OC)cc2O[C@H]1c1ccc2c(c1)OCO2	.	-4%	.	-2%	.	.
C=CCNC(=O)/C(C#N)=C/c1ccc(OS(=O)(=O)c2ccc(C)cc2)c(OC)c1	-11%	28µM*	16	6%	-13	?
Cc1ccc(-c2nc3ccc(C(=O)O)cc3nc2-c2ccc(C)cc2)cc1	-3%	-6%	3	-1%	-10	30µM*
CC(=O)NS(=O)(=O)c1ccc(NC(=O)c2ccc(NC(=O)c3cccs3)cc2)cc1	.	10%	-228*	.	-163*	-24%
O=C(NCCCNC(=O)c1ccccc1Br)c1ccccc1Br	-2%	-2%	-4	.	-9	4%
COc1cccc(Nc2nnc(-c3cc4ccc(O)cc4oc3=O)s2)c1	.	7%	.	.	.	.
COc1ccccc1NS(=O)(=O)c1cc(NC(=O)c2ccccc2F)ccc1N1CCOCC1	-2%	-1%	1	-19%	-3	27µM*
COc1cccc(C(C)NC(=O)Cc2cccs2)c1 (centres undefined)	3%	?	-10	.	-7	21µM*
CC(=O)c1ccc(NC(=O)c2c(C)nn(-c3ccccc3)c2Cl)cc1	?	-28%	-3	?	9	-2%
CC1CCc2nn(CC(=O)NCc3ccco3)cc2C1 (centres undefined)	8%	-12%	-6	2%	4	30µM*
CS(=O)(=O)c1ccc(Cl)c(NC(=O)CN2CCN(S(=O)(=O)/C=C/c3ccccc3)CC2)c1	.	-2%	26	.	-84*	4%
Cc1ccn2c(=O)c(C(=O)NC(C)c3ccccc3)c(O)nc2c1 (centres undefined)	.	2%	.	.	.	.
CN(C)C(=S)Nc1ccc2c(c1)OCO2	0%	-8%	1	6%	8	6.7µM*
CCOc1cc(/C=C2/C(=N)N3C(=NC2=O)SN=C3S(=O)(=O)C(C)C)ccc1OC(=O)c1ccco1	7%	?	6	.	-16	27µM*
CC(=O)Nc1ccc(NC(=O)C/C(C)=N/NC(=O)C(=O)Nc2ccc(C)c(Cl)c2)cc1	0%	-8%	-1	-3%	-84*	-10%
O=[N+]([O-])c1ccc(COc2ncnc3ccccc23)cc1	?	-8%	-163*	-5%	-192*	-5%
NS(=O)(=O)c1ccc(CNC(=O)c2cc(-c3cccnc3)nc3ccccc23)cc1	?	?	0	.	-159*	-12%
CC(=O)Nc1ccc(S(=O)(=O)Nc2nnc(CC(C)(C)C)s2)cc1	?	?	7	-25%	9	27µM*
CC(=O)OCCCNc1cc(Sc2nc3ccccc3s2)c2nonc2c1[N+](=O)[O-]	?	?	-6	7%	1	2.1µM*
CCOc1ccc(NC(=O)CN2C(=O)/C(=C3\SC(=S)N(C4CCS(=O)(=O)C4)C3=O)c3ccccc32)cc1 (centres undefined)	0%	-4%	-3	0%	-12	?
CCc1cccc(CC)c1NC(=O)c1c(C)oc2ccc(O)c(CN3CCN(C)CC3)c12	.	11%	.	.	.	.
O=C(Oc1nsnc1N1CCOCC1)c1ccccc1	-7%	-13%	-2	-2%	-15	24µM*
CCOC(=O)Cc1nnc(NC(=O)C(CC)Sc2nc(C)cc(=O)[nH]2)s1 (centres undefined)	2%	?	-17	-6%	-1	21µM*
